IL1B secr inh = inflammasome signaling inhibition, IL-1 beta readout. actives 4.7% (n = 360,000). activity change, % at 57.5 µM. THP-1 LPS/ATP IL-1B secretion, AlphaLISA, 16 h; active compounds read low. AID 743279; in the data active = activity change below about -50%; inconclusive = mostly about -30% to -49%
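Secreted IL-1B measured by AlphaLISA bead assay after 16 h compound exposure of THP-1 cells; compounds (final up to 57.5 uM) added 1 h before LPS (250 ng/mL) and ATP (1.25 mM) stimulation; lower signal means less secretion.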
HepG2 viability = counter-screen for TGF-b inhibitors: cytotoxicity in HepG2 cells | HepG2 CAGA-GFP viability, ATP luminescence, 18 h | Potency, µM (titrated, usually from 46.1 µM), most hits filed as cytotoxic | actives 0.76% (n = 410,000) | AID 588856
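CellTiter-Glo luminescence gave cytotoxicity after 18 hours at 37 degrees C. The cells were HepG2 CAGA-GFP in 1% FBS DMEM, stimulated with 500 pg/mL TGF-beta after compound addition. %Activity was normalised to no-cell wells (complete cell-killing) and DMSO (no toxicity), and curves were fitted and classified.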
HT1080 IDH1KD tx = toxicity to HT-1080 IDH1 knockdown cells (counter line). HT-1080 IDH1 knockdown viability, ATP luminescence, 48 h. Potency, µM (highest dose often 46.1 µM), actives largely listed as cytotoxic. actives 2% (n = 360,000). AID 686971
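In this qHTS, HT-1080 cells depleted of IDH1 are exposed for 48 h at 37 °C to compound titrations. Toxicity is scored from CellTiter-Glo luminescence, with DMSO as full viability and medium alone as none.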
HT1080-NT tox = kills 2HG-producing HT-1080-NT fibrosarcoma cells; HT-1080-NT fibrosarcoma viability, CellTiter-Glo ATP luminescence, 48 h; Potency, µM (doses to about 46.1 µM), hits mostly cytotoxic; AID 686970; actives 1.6% (n = 360,000);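 note: NT is the 2HG producing partner of a matched IDH1 knockdown line; nearly all actives have a fitted effect of over 55% in size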
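Read-out is CellTiter-Glo luminescence after 10 minutes at room temperature, following 48 hours' compound treatment of HT-1080-NT cells (750 cells/well, RPMI, 5% FBS, 37 degrees C).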
TGFb inhibitor = blocks TGF-b signaling; HepG2 CAGA-GFP TGF-b/SMAD3 reporter, GFP fluorescence, 18 h; TGF-beta stimulated, 500 pg/mL final; AID 588855; actives 1.2% (n = 410,000); Potency, µM (titrated, usually from 46.1 µM), most hits filed as inhibitors; note: nearly all actives have a fitted effect of over 65% in size
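TGF-beta reporter screen: HEPG2 CAGA-GFP, 1% FBS, 500 pg/mL TGF-beta final, 18 h; per-cell GFP summed per well; curves fitted and categorized by class.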
Giardia kill = Giardia lamblia killing; Giardia lamblia trophozoite viability; activity change, % at 7.66 µM, hits read low; actives 0.15% (n = 340,000); AID 540267; in the data active = activity change below about -80%; inconclusive = between about -30% and that limit;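 note: parasites exposed to compound for two days anaerobically before the ATP read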
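Trophozoites 100 cells/well + cpd; 48 hrs, 37 deg C, anaerobic. ATPLite 1-Step added, 15-30 min RT, luminescence read (ATP-based viability).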
Numbers stand for hits; 0 = inactive; ? = inconclusive; - = not tested or not shown. The list is not random: actives were taken first. Their share in the collection is about 6.5%. Unless noted, calls come from the whole dose curve; as a rule, active = well fitted curve in the direction sought with a large enough effect; inconclusive = small, poorly fitted or top-dose-only effect, or another doubt; inactive = no such curve, though single readings can be large; an effect the other way counts as inactive or inconclusive.

SMILES | IL1B secr inh | HepG2 viability | HT1080 IDH1KD tx | HT1080-NT tox | TGFb inhibitor | Giardia kill
O=C(CSc1ncnc2c1oc1ccccc12)Nc1nc2ccccc2s1 | 0 | 13µM | ? | ? | ? | 0
Nc1nnc(SCC(=O)Nc2cccc(S(=O)(=O)N3CCOCC3)c2)s1 | 0 | 0 | 0 | 0 | ? | 0
COc1ccc(N(CC(=O)Nc2ccc(C)c(C)c2)S(=O)(=O)c2c(C)n[nH]c2C)cc1 | -124.1 | 0 | 0 | 0 | 0 | 0
COc1cc(/C=C/C(=O)c2ccc(NS(=O)(=O)c3ccc(C)cc3)cc2)cc(OC)c1O | -103 | 0 | ? | ? | ? | 0
Nc1cc(Cl)ccc1C(=O)OCC(=O)N1CCOCC1 | 0 | 0 | 0 | ? | 0 | 0
O=C(Nc1ncccc1O)c1ccc(S(=O)(=O)Nc2ccccc2)cc1 | 0 | 0 | 9.2µM | 13µM | 0 | 0
C(=C/c1nccc2c1[nH]c1ccccc12)/c1ccc2c(c1)OCO2 | 0 | 0 | 16µM | ? | ? | 0
COc1ccc(C(=O)/C=C/c2ccc(OC)c(CN3CCOCC3)c2)cc1 | -100.1 | 0 | ? | 0 | ? | ?
Oc1ccc(-c2nc3ccc4ccccc4c3c3c2CCC3)cc1O | -54 | 25µM | ? | ? | 0 | 0
CC(=O)NCCNc1nc(NC(C)C)nc2ccsc12 | 0 | 0 | 0 | ? | 0 | -
CCCOc1ccc(/C=N/NC(=S)Nc2ccccc2[N+](=O)[O-])c(O)c1 | 0 | 0 | 15µM | 9.2µM | ? | 0
Cc1ccc(C)c(N2CCN(C(=O)c3ccc4nsnc4c3)CC2)c1 | ? | 0 | 9.2µM | 8.2µM | 0 | 0
COc1ccc(OC)c2sc(N(CCCN(C)C)C(=O)CCS(=O)(=O)c3ccccc3)nc12 | -107 | 0 | ? | 0 | ? | 0
CC(=O)Nc1ccc(/C=N/Nc2nc3ccccc3[nH]2)cc1 | -94 | 0 | ? | ? | ? | ?
COc1ccc(C(NC(=O)C2CCN(CCOc3ccc(Cl)cc3Cl)CC2)c2ccccc2C)cn1 (stereo not given) | 0 | 0 | 0 | 0 | ? | -
COc1ccc2cc3cc(C(=O)NCc4cccs4)oc3nc2c1 | -54.1 | 0 | ? | ? | 0 | 0
O=C(OCc1ccccc1)c1cccc(-c2nnn(Cc3ccccc3)n2)c1 | 0 | 0 | 0 | 0 | 0 | 0
Cc1ccc(NS(=O)(=O)c2ccc3c(c2)[C@H]2C=CC[C@H]2[C@@H](c2ccc(F)cc2)N3)cc1C | - | 0 | - | - | 8.91µM | -
O=S(=O)(NCc1ccc(F)cc1)c1ccc2[nH]c3c(c2c1)CCCC3 | - | 0 | - | - | 18µM | -
O=c1[nH]c2cc3c(cc2cc1CN(Cc1cccnc1)Cc1nnnn1Cc1ccco1)OCCO3 | 0 | 0 | ? | 0 | 0 | 0
O=C(NC1CCCCC1)C(c1ccc2ncccc2c1)N(Cc1ccccc1)C(=O)c1cccs1 (stereo not given) | -68.6 | 0 | ? | ? | 0 | 0
CC(=O)N(Cc1ccc(F)cc1)c1cccc(C)c1C | 0 | 0 | 0 | 0 | 0 | 0
CCCCCc1c(-c2ccccc2)ncn1CCc1ccccc1OC | 0 | - | ? | ? | - | -
COc1cccc(C2=CC(c3ccc(OC)c(OC)c3OC)n3nnnc3N2)c1 (stereo not given) | 0 | 0 | 0 | 0 | 0 | 0
Cc1ccc(S(=O)(=O)NCCC(=O)NCc2ccccn2)cc1 | 0 | 0 | 0 | 0 | 0 | 0
SMILES | IL1B secr inh | HepG2 viability | HT1080 IDH1KD tx | HT1080-NT tox | TGFb inhibitor | Giardia kill
COc1ccc(C2CC(c3ccc(Cl)cc3)Nc3nc(NC(=O)c4ccco4)nn32)cc1 (stereo not given) | 0 | 0 | ? | 0 | ? | 0
CCc1ccc(OCc2nnc(SCc3ccc(C(=O)O)cc3)o2)cc1 | 0 | 0 | 0 | 0 | 0 | 0
O=C(/C=C/c1ccc([N+](=O)[O-])cc1)NCCN1C(=O)S/C(=C\c2ccc(F)cc2)C1=O | 0 | 0 | 0 | 0 | 0 | 0
CC(=O)NCCC(=O)N1CCCC(CNC(=O)c2ccc(-c3ccccc3)cc2)C1 (stereo not given) | 0 | 0 | 0 | 0 | 0 | 0
CCN(C(=O)C1CCN(c2ncnc3c2nc2n3CCCCC2)CC1)c1cccc(Cl)c1 | - | 0 | - | - | 11.2µM | -
COc1cc(/C=N/NC(=O)c2ccc(COc3cc(C)ccc3C(C)C)cc2)cc(OC)c1O | 0 | 0 | 21µM | 21µM | 0 | 0
O=C1c2ccccc2C(=O)C12OC2c1ccc(Cl)cc1Cl (stereo not given) | -101 | 20µM | ? | 21µM | ? | 0
